Reference: PubChem BioAssay (NCI)
This is part of a sample that, as a whole, favours compounds with a hit. Of some 79,000 tested, about 15% had one in any assay. Cut-off read from the data, not from the text of the source: active = growth inhibition above about 70%; inactive = the rest. Where a SMILES comes first, the peptide text is derived from it. The star is where a group is joined. Cbz = O=C(OCc1ccccc1)*

Key:
[1] = NCI Yeast Anticancer Drug Screen. Data for the rad50 strain (AID 155);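 note: 0% = growth of vehicle-only cultures of the same strain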; details: S. cerevisiae rad50 strain growth inhibition, hits give high values; at 50.0 µM unless noted
How it was run: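 Genetically altered yeast (DNA repair pathway); compound treatment; growth inhibition vs vehicle ctrl.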

[2] = NCI Yeast Anticancer Drug Screen. Data for the mec2-1 strain (AID 157); details: S. cerevisiae mec2-1 strain, hits give high values; at 50.0 µM unless noted
How it was run: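 Test agents were screened against the mec2-1 yeast strain, with defined DNA repair or cell cycle alteration. Growth was scored as inhibition against vehicle-only controls.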

[3] = NCI Yeast Anticancer Drug Screen. Data for the sgs1 mgt1 strain (AID 161);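 note: 0% = growth of cultures given vehicle only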; details: S. cerevisiae sgs1 mgt1 strain, hits give high values; at 50.0 µM unless noted
How it was run: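 Read-out: growth inhibition vs vehicle controls. Cells: mutant yeast strain deficient in DNA damage repair.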

[4] = NCI Yeast Anticancer Drug Screen. Data for the cln2 rad14 strain (AID 165);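 note: 0% = growth equal to vehicle treated cultures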; details: S. cerevisiae cln2 rad14 strain, hits give high values; at 50.0 µM unless noted
How it was run: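 Growth of compound-exposed yeast (cln2 rad14 genotype) measured and expressed as inhibition relative to vehicle.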

[5] = NCI Yeast Anticancer Drug Screen. Data for the bub3 strain (AID 167); details: S. cerevisiae bub3 mutant strain, hits give high values; at 50.0 µM unless noted
How it was run: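 Yeast carrying a defined mutation is treated with each compound, and growth is compared with that of vehicle-exposed cells to give inhibition.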

[6] = NCI Yeast Anticancer Drug Screen. Data for the mlh1 rad18 strain (AID 175); details: S. cerevisiae mlh1 rad18 strain growth inhibition, hits give high values; at 50.0 µM unless noted
How it was run: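 In this whole-cell yeast screen, a strain with altered DNA damage repair is challenged with compound, and its growth is measured against matched vehicle-treated controls.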

Measured: growth inhibition

Cc1cccc(NC(=O)Nc2ccccc2Cl)n1
inactive: [1] 23.5% | [2] -3.6% | [3] 24.4% | [4] 25.7% | [5] 13.2% | [6] 16.6%

CC1CC(=O)c2c(ccc3c2C(=O)c2cccc(O)c2C3=O)C1 (stereo not drawn)
inactive: [1] -3.55% | [2] -0.45% | [3] 40.2% | [4] 24.8% | [5] -1.05% | [6] 52.8%

CCNC(=O)Nc1cccc(C)n1
inactive: [1] 14.9% | [2] 14.1% | [3] 22.8% | [4] 27.6% | [5] 4.4% | [6] 19.4%

O/N=C/c1ccco1
inactive: [1] 1.2% | [2] -9.85% | [3] 7.75% | [4] -1.15% | [5] -6.55% | [6] 16.1%

COC1OC(CO)C(O)C(O)C1OS(=O)(=O)c1ccc(C)cc1 (stereo not drawn)
inactive: [1] 5.7% | [2] -3% | [3] -10.1% | [4] 1.75% | [5] -1.85% | [6] -13.2%

CC(O)C(C(=O)O)N(CC1(O)OCC(O)C(O)C1O)N=O (stereo not drawn)
inactive: [1] -4.5% | [2] -13.9% | [3] 11.3% | [4] 1.2% | [5] -2.65% | [6] -7.45%

Nc1nc(=O)[nH]c(=O)[nH]1
inactive: [1] -5% | [2] -0.4% | [3] -7.05% | [4] -28.9% | [5] -14.6% | [6] 16.9%

Cc1[nH]n(C(N)=S)c(=O)c1N=Nc1ccc([N+](=O)[O-])cc1Cl
inactive: [1] 57.8% | [2] 6% | [3] 66.2% | [4] -46.5% | [5] 1.5% | [6] 53.2%

CCOC(=O)CCC(NC(=O)C(Cc1ccccc1)NC(=O)OCc1ccccc1)C(=O)OCC (stereo not drawn) (Cbz-Phe-Glu(OEt)-OEt; configuration not given here)
inactive: [1] 3.9% | [2] -2.9% | [3] -0.2% | [4] -6.25% | [5] -7.85% | [6] -59.4%

CC(=O)Nc1nc(SCc2ccccc2)c2[nH]cnc2n1
inactive: [1] -25.2% | [2] 1.75% | [3] 0.6% | [4] -43.5% | [5] 31.2% | [6] 7.3%

Oc1c(CN2CCOCC2)ccc(CN2CCOCC2)c1O
inactive: [1] 13.4% | [2] 17.3% | [3] -14.1% | [4] 4.55% | [5] 16.1% | [6] 35.5%

O=c1c2cc(Cl)ccc2c2ccc(Cl)cc2c(=O)n1-c1ccc2c(c1)Cc1ccccc1-2
inactive: [1] 1.65% | [2] -0.2% | [3] -1.7% | [4] -10.6% | [5] 8.8% | [6] -3.4%

CC1(CO)COC(C)(C)OC1
inactive: [1] 16.1% | [2] 5.85% | [3] 7.1% | [4] 29.2% | [5] 2.75% | [6] 13.6%

COc1cccc(C(=O)C2N=NCC2c2ccccc2)c1 (stereo not drawn)
inactive: [1] -17.4% | [2] -5% | [3] 2% | [4] -15.2% | [5] 61.5% | [6] 29.9%

Nc1ccc(N=Nc2c(S(=O)(=O)O)cc3ccccc3c2S(=O)(=O)O)cc1
inactive: [1] -23% | [2] -30.4% | [3] -38.2% | [4] -18.3% | [5] -46.5% | [6] -27.6%

N#Cc1ccc(/C=C(/C(=O)c2ccccc2)c2ccccc2)cc1
inactive: [1] 7.35% | [2] -31.9% | [3] 0.2% | [4] 6.85% | [5] -23.8% | [6] -3.35%

C/C(=N\NC(=S)Nc1ccccc1)[C@H]1C2CCC(C2)C1C/C=C\CCCC(=O)O (stereo partly drawn)
inactive: [1] 26.1% | [2] 17.3% | [3] 25.9% | [4] 48.1% | [5] 37.5% | [6] 13.4%

C=C(C)C(C)OC(=O)Nc1ccccc1 (stereo not drawn)
inactive: [1] 12.7% | [2] -3.05% | [3] -16.1% | [4] 7.4% | [5] -3.95% | [6] -37.5%

CCOC(=O)C(=CNC(=S)N=Nc1c(O)[nH]c2ccccc12)C(=O)OCC
inactive: [1] -58.4% | [2] -69.2% | [3] -45% | [4] 2.85% | [5] -36.9% | [6] -25.8%

CCCCCCCCCCC1CC(=O)OC1=O (stereo not drawn)
inactive: [1] 17.2% | [2] 14.7% | [3] 29.6% | [4] 9.45% | [5] 9.25% | [6] 8.3%

COc1cc(CC2(C#N)c3ccccc3C=CN2C(=O)c2ccccc2)c(Oc2cc(CC3(C#N)c4ccccc4C=CN3C(=O)c3ccccc3)ccc2OC)cc1OC (stereo not drawn)
inactive: [1] 4.65% | [2] 8.85% | [3] 15.3% | [4] -5.6% | [5] 3.85% | [6] 32.9%

CCC(=O)c1cccc2cccc(C(c3ccccc3)c3ccccc3)c12
inactive: [1] 1.85% | [2] 14.4% | [3] 6.35% | [4] -7.05% | [5] 8.7% | [6] -19.6%

O=c1[nH]c(=O)c2cc(Cl)ccc2[nH]1
inactive: [1] 3.2% | [2] 6.75% | [3] -2.75% | [4] -37% | [5] 4.75% | [6] 0.65%

O=C1C=CC(=O)N1c1ccnc(N2C(=O)C=CC2=O)c1
inactive: [1] 21.4% | [2] -1.55% | [3] 6.1% | [4] -7.05% | [5] 11.8% | [6] 10.2%

Cc1ccc2nc(NC(=O)C(=O)C(C#N)c3nc4ccccc4s3)sc2c1 (stereo not drawn)
inactive: [1] 11.2% | [2] 1.75% | [3] 19.7% | [4] 25.6% | [5] 18.5% | [6] 19.2%

Cc1ccc(S(=O)(=O)OCCOCCOS(=O)(=O)c2ccc(C)cc2)cc1
inactive: [1] 30.8% | [2] -0.4% | [3] 2.25% | [4] 4% | [5] 18.9% | [6] 17.8%

C/C=C\c1noc2c1C(=O)OC(C)C2 (stereo not drawn)
inactive: [1] 49.4% | [2] 23.4% | [3] 40.4% | [4] 14.2% | [5] 22.4% | [6] 17.6%

CC(CN(CP(=O)([O-])[O-])CP(=O)([O-])[O-])N(CP(=O)([O-])[O-])CP(=O)([O-])[O-].N.N.[Pt+2] (stereo not drawn)
inactive: [1] -18.6% | [2] -20.5% | [3] -18.9% | [4] 23.6% | [5] 9.9% | [6] -10.8%

NC(=O)C1CC2(c3ccccn3)c3ccccc3C1c1ccccc12 (stereo not drawn)
inactive: [1] -0.1% | [2] 7.6% | [3] 10.4% | [4] 4.2% | [5] -22.1% | [6] -6.1%

CCCCCCCCCCCCSCCSCCCCCCCCCCCC
inactive: [1] 9.85% | [2] 15.4% | [3] 4.9% | [4] -26.8% | [5] -29.4% | [6] 1.3%

NC(N)=N/N=C(/c1ccccc1)c1ccc(O)cc1O
inactive: [1] 20.2% | [2] -15.7% | [3] -8.5% | [4] 9.7% | [5] -48.6% | [6] 14.5%

CCCCOC(=O)CC(O)C(=O)OCCCC (stereo not drawn)
inactive: [1] 39.1% | [2] -4.45% | [3] -17.5% | [4] -61.2% | [5] -29.9% | [6] -11%

BrC1CC2CCC1CC2 (stereo not drawn)
inactive: [1] -14.7% | [2] -6.45% | [3] -7.2% | [4] -6.8% | [5] -7.05% | [6] 16.6%

Cc1ccc(S(=O)(=O)N/N=C(/c2nc3ccc([N+](=O)[O-])cc3[nH]c2=O)C(O)c2ccc(C(O)/C(=N\NS(=O)(=O)c3ccc(C)cc3)c3nc4ccc([N+](=O)[O-])cc4[nH]c3=O)cc2)cc1 (stereo not drawn)
inactive: [1] -16.6% | [2] -27.6% | [3] -26.2% | [4] 0.6% | [5] -32.7% | [6] -10.3%

C/C=C/C#C/C=C1/C=CC(=O)O1
inactive: [1] -5.95% | [2] -1.35% | [3] -7.2% | [4] 37.1% | [5] 34.2% | [6] 10.1%

Nc1cc([N+](=O)[O-])ccc1C(=O)O
inactive: [1] 15.2% | [2] 0.05% | [3] -11.4% | [4] -3.1% | [5] 2.65% | [6] -14.3%

O=COCCCOCCCOc1ccccc1
inactive: [1] 14.3% | [2] -11.8% | [3] -9.35% | [4] -37.4% | [5] -5.6% | [6] 28.4%

CCc1cccc(CC)c1NC(=S)N/C=C(\C#N)S(=O)(=O)c1ccc(C)cc1
inactive: [1] -4.8% | [2] -10.6% | [3] 17.4% | [4] -15.4% | [5] -5.5% | [6] -20.5%
